From the supplement of paper PMC12494721
Counter-ions that a name gives are not always drawn.

Key:
Details in all cases: incubation time: 27 h, anaerobic, 37 °C;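 for the amine columns active = adjusted P below 0.05 in both replicates with a change the same way and a mean fold change under 0.8 or over 1.25; inactive = the rest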
[1] = system: Clostridium sporogenes DSM 1664; experiment: growth (OD595) fold change vs plate DMSO controls (fold change (ratio)); higher = more growth
In short: (§1)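 The reported measure is growth: the fold change against the median of DMSO controls on the plate. Absorbance at 595 nm from anaerobic 96-well mGAM cultures grown for 27 h at 37 °C was blank-subtracted, corrected for background with 20 µM compound solutions in water, and converted to OD with a calibration factor of 5. Fold changes above 1.5 appear as NA, and values are the mean of 2 biological replicates.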

[2] = system: Escherichia coli IAI1; experiment: as above
In short: as §1

[3] = system: Klebsiella aerogenes DSM 30053; experiment: as above
In short: as §1

[4] = system: Ruminococcus gnavus DSM 108212; experiment: as above
In short: as §1

[5] = system: Klebsiella aerogenes DSM 30053; experiment: fold change of Histamine concentration vs plate DMSO controls (fold change (ratio)); higher = more amine produced, active = hit call of the paper (significant change in both replicates, either direction)
In short: (§2)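 Extracts of whole anaerobic mGAM cultures were analysed for amines by LC–triple-quadrupole MS with dynamic MRM and external calibration curves, with drift corrected within batch. Four gut strains were grown at 37 °C for 27 h in 80 µL wells with compounds at 20 µM final, sweeteners at 50 µM final. Each value expresses fold change over plate DMSO controls. The average of 2 biological replicates is shown.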

[6] = system: Clostridium sporogenes DSM 1664; experiment: fold change of Tryptamine concentration vs plate DMSO controls (fold change (ratio)); higher = more amine produced, active = hit call of the paper (significant change in both replicates, either direction)
In short: as §2

[7] = system: Ruminococcus gnavus DSM 108212; experiment: as above
In short: as §2

[8] = system: Escherichia coli IAI1; experiment: fold change of Putrescine concentration vs plate DMSO controls (fold change (ratio)); higher = more amine produced, active = hit call of the paper (significant change in both replicates, either direction)
In short: as §2

[9] = system: Klebsiella aerogenes DSM 30053; experiment: as above
In short: as §2

[10] = system: Escherichia coli IAI1; experiment: fold change of Cadaverine concentration vs plate DMSO controls (fold change (ratio)); higher = more amine produced, active = hit call of the paper (significant change in both replicates, either direction)
In short: as §2

[11] = system: Klebsiella aerogenes DSM 30053; experiment: as above
In short: as §2

[12] = system: Ruminococcus gnavus DSM 108212; experiment: fold change of 2-Phenylethylamine concentration vs plate DMSO controls (fold change (ratio)); higher = more amine produced, active = hit call of the paper (significant change in both replicates, either direction)
In short: as §2

SMILES	growth [1]	growth [2]	growth [3]	growth [4]	fold change of Histamine concentration [5]	fold change of Tryptamine concentration [6]	fold change of Tryptamine concentration [7]	fold change of Putrescine concentration [8]	fold change of Putrescine concentration [9]	fold change of Cadaverine concentration [10]	fold change of Cadaverine concentration [11]	fold change of 2-Phenylethylamine concentration [12]
NNCCc1ccccc1 [Phenelzine sulfate] (20 µM)	0.965	0.99	1.02	1.01	1.05 (inactive)	0.921 (inactive)	0.995 (inactive)	1.12 (inactive)	0.977 (inactive)	1.04 (inactive)	1.03 (inactive)	0.911 (inactive)
CC(C)NCC(O)COc1ccc(CCOCC2CC2)cc1 (stereo not drawn) [Betaxolol hydrochloride] (20 µM)	1.11	0.969	1.07	0.967	0.935 (inactive)	0.955 (inactive)	1 (inactive)	1.02 (inactive)	0.994 (inactive)	0.99 (inactive)	1 (inactive)	1.01 (inactive)
Cc1cnc(C(=O)NCCc2ccc(S(=O)(=O)NC(=O)NC3CCCCC3)cc2)cn1 [Glipizide] (20 µM)	1.11	0.966	1.04	1.08	0.94 (inactive)	1.01 (inactive)	0.99 (inactive)	0.989 (inactive)	0.998 (inactive)	0.973 (inactive)	1 (inactive)	1.03 (inactive)
Cc1cccc(CN2CCN(C(c3ccccc3)c3ccc(Cl)cc3)CC2)c1 (stereo not drawn) [Meclozine dihydrochloride] (20 µM)	0.897	0.963	1.01	0.705	0.964 (inactive)	1.04 (inactive)	0.826 (inactive)	1 (inactive)	0.989 (inactive)	0.971 (inactive)	1.01 (inactive)	0.93 (inactive)
C[N+](C)(CCOc1ccccc1)Cc1ccccc1.O=C([O-])c1cc2ccccc2cc1O [Bephenium hydroxynaphthoate] (20 µM)	0.816	0.99	0.976	0.995	1.04 (inactive)	1.16 (inactive)	1.04 (inactive)	0.854 (inactive)	0.99 (inactive)	1.51 (active)	0.992 (inactive)	1.06 (inactive)
O=C(Nc1cccc2c(=O)cc(-c3nnn[nH]3)oc12)c1ccc(OCCCCc2ccccc2)cc1 [Pranlukast] (20 µM)	1.1	1.07	0.999	0.934	0.986 (inactive)	0.686 (active)	0.804 (inactive)	1.02 (inactive)	1.01 (inactive)	1.03 (inactive)	1.02 (inactive)	0.865 (inactive)
N=c1ccn2c(n1)O[C@H]1[C@H](O)[C@@H](CO)O[C@H]12 [Ancitabine hydrochloride] (20 µM)	1.2	1.01	0.999	0.855	1.06 (inactive)	0.98 (inactive)	0.744 (active)	1.02 (inactive)	0.991 (inactive)	1 (inactive)	0.992 (inactive)	0.794 (inactive)
CCCCNc1ccc(C(=O)OCCOCCOCCOCCOCCOCCOCCOCCOCCOC)cc1 [Benzonatate] (20 µM)	0.953	1.03	1.04	0.922	0.929 (inactive)	0.96 (inactive)	0.971 (inactive)	1 (inactive)	0.995 (inactive)	1.04 (inactive)	1.01 (inactive)	0.936 (inactive)
CC(C)NCC(O)COc1ccc(COCCOC(C)C)cc1 (stereo not drawn) [Bisoprolol hemifumarate] (20 µM)	1.1	0.975	0.97	0.79	0.965 (inactive)	1.2 (inactive)	1.09 (inactive)	1 (inactive)	0.846 (inactive)	0.99 (inactive)	1.13 (inactive)	1.09 (inactive)
CC(=O)c1ccc(S(=O)(=O)NC(=O)NC2CCCCC2)cc1 [Acetohexamide] (20 µM)	0.85	1.02	0.972	1.33	1.05 (inactive)	1.03 (inactive)	0.951 (inactive)	0.999 (inactive)	1 (inactive)	1.05 (inactive)	0.984 (inactive)	0.942 (inactive)
C=C(NC(=O)C(=C)NC(=O)c1csc(C2=N[C@@H]3c4csc(n4)[C@H]4NC(=O)c5csc(n5)[C@H]([C@](C)(O)[C@@H](C)O)NC(=O)[C@H]5CSC(=N5)/C(=C/C)NC(=O)[C@H]([C@@H](C)O)NC(=O)c5csc(n5)[C@]3(CC2)NC(=O)[C@H](C)NC(=O)C(=C)NC(=O)[C@H](C)NC(=O)[C@H]([C@@H](C)CC)N[C@@H]2C=Cc3c([C@H](C)O)cc(nc3[C@H]2O)C(=O)O[C@@H]4C)n1)C(N)=O [Thiostrepton] (20 µM)	0.00647	1.05	1.14	0.164	0.968 (inactive)	0.033 (active)	0.0887 (active)	1.03 (inactive)	1.03 (inactive)	1.02 (inactive)	1.02 (inactive)	0.084 (active)
CC(=O)OCC(=O)[C@@]1(O)CC[C@H]2[C@@H]3CCC4=CC(=O)CC[C@]4(C)[C@@]3(F)[C@@H](O)C[C@@]21C [Fludrocortisone acetate] (20 µM)	0.949	1.09	1.03	1.06	1.01 (inactive)	1 (inactive)	1.01 (inactive)	1.09 (inactive)	1 (inactive)	1.02 (inactive)	1 (inactive)	0.966 (inactive)
Nc1ccccc1S(N)(=O)=O [o-Sulfanilamide] (20 µM)	0.883	1.01	1.01	1	1.02 (inactive)	0.958 (inactive)	0.928 (inactive)	1.03 (inactive)	1.01 (inactive)	1 (inactive)	1 (inactive)	0.905 (inactive)
CC(=O)OC(C)OC(=O)C(C)c1ccc(-c2ccccc2)c(F)c1 (stereo not drawn) [Flurbiprofen axetil] (20 µM)	1.11	1.03	0.976	0.996	1.01 (inactive)	1.04 (inactive)	1.07 (inactive)	1.04 (inactive)	1 (inactive)	1.07 (inactive)	0.987 (inactive)	1.04 (inactive)
CCCCC(CC)CN1CN(CC(CC)CCCC)CC(C)(N)C1 (stereo not drawn) [Hexetidine] (20 µM)	1.05	1.07	1.11	1.45	0.978 (inactive)	1.23 (inactive)	0.898 (inactive)	1.05 (inactive)	0.987 (inactive)	1.04 (inactive)	1.01 (inactive)	1.05 (inactive)
CC(C)Nc1ncccn1 [Isaxonine] (20 µM)	1.12	0.989	1.07	1.01	0.936 (inactive)	1.05 (inactive)	0.919 (inactive)	1 (inactive)	1.04 (inactive)	1.01 (inactive)	1.01 (inactive)	0.894 (inactive)
CNCC[C@@H](Oc1cccc2ccccc12)c1cccs1 [(R)-Duloxetine hydrochloride] (20 µM)	1.03	1.07	0.994	0.9	1.01 (inactive)	0.986 (inactive)	0.979 (inactive)	1.04 (inactive)	0.994 (inactive)	0.952 (inactive)	0.986 (inactive)	1.02 (inactive)
CC(=O)Oc1ccccc1C(=O)O [Acetylsalicylic acid] (20 µM)	1.11	0.986	1.04	1.17	0.992 (inactive)	1.03 (inactive)	1.18 (inactive)	0.992 (inactive)	0.998 (inactive)	0.93 (inactive)	1.05 (inactive)	1.18 (inactive)
C[C@@H]1C[C@H]2[C@@H]3C[C@H](F)C4=CC(=O)C=C[C@]4(C)[C@@]3(Cl)[C@@H](O)C[C@]2(C)[C@H]1C(=O)COC(=O)C(C)(C)C [Clocortolone pivalate] (20 µM)	1.06	1.03	1.04	0.992	1.04 (inactive)	1.04 (inactive)	1.08 (inactive)	1.02 (inactive)	0.999 (inactive)	1.01 (inactive)	0.997 (inactive)	1.17 (inactive)
COc1ccc(CC2c3cc(OC)c(OC)cc3CC[N+]2(C)CCC(=O)OCCCCCOC(=O)CC[N+]2(C)CCc3cc(OC)c(OC)cc3C2Cc2ccc(OC)c(OC)c2)cc1OC (stereo not drawn) [Atracurium besylate] (20 µM)	0.945	1.13	0.964	1.13	1.01 (inactive)	1.15 (inactive)	1.1 (inactive)	1.09 (inactive)	0.953 (inactive)	1 (inactive)	1.03 (inactive)	1.05 (inactive)
NS(=O)(=O)c1cc2c(cc1Cl)NCNS2(=O)=O [Hydrochlorothiazide] (20 µM)	0.895	1.06	0.998	1.03	1.06 (inactive)	0.949 (inactive)	1.11 (inactive)	1.04 (inactive)	1 (inactive)	0.915 (inactive)	1.11 (inactive)	1.27 (active)
CCCNC(C)(C)COC(=O)c1ccccc1 [Meprylcaine hydrochloride] (20 µM)	0.985	1.02	0.991	1.17	1.02 (inactive)	1.01 (inactive)	1.04 (inactive)	1.01 (inactive)	1 (inactive)	1.04 (inactive)	0.991 (inactive)	1.01 (inactive)
COc1ccc2cc1Oc1ccc(cc1)C[C@H]1c3c(cc4c(c3Oc3cc5c(cc3OC)CCN(C)[C@@H]5C2)OCO4)CCN1C [Cepharanthine] (20 µM)	0.965	0.982	1.02	0.925	1.04 (inactive)	0.993 (inactive)	0.945 (inactive)	0.952 (inactive)	1.01 (inactive)	1.03 (inactive)	1 (inactive)	0.981 (inactive)
CCc1cccc(CC)c1NC(=O)CN(CC(=O)O)CC(=O)O [Etifenin] (20 µM)	1.08	1	1.08	1.1	0.925 (inactive)	1.02 (inactive)	0.951 (inactive)	0.998 (inactive)	1 (inactive)	0.987 (inactive)	1.02 (inactive)	0.924 (inactive)
